Data published in the supplement of paper PMC7556523.

What follows are molecules tested on Sporothrix schenckii ATCC 32286 (assay: growth inhibition relative to untreated control; higher = more growth inhibition (more antifungal activity), active = 80 or more; extreme values may be limits of the assay). Conditions: 1 µM; 48 h.
Procedure, shortened: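 The reported figure is percent growth inhibition relative to untreated cells, from quadruplicate runs. Yeast-form cells of the reference isolates at 1 x 10^5 CFU/ml were exposed to library compounds at a final 1 μM for 48 h at 35°C in 5% CO2, and growth was assessed by microscopy and spectrophotometric readings.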
With `N#CCN(CCCCN1CCN(c2ccc(F)cc2)CC1)C(=O)OCc1ccccc1` the growth inhibition was 2.5% (inactive).
For `COc1cc(C2=NCCN2)ccc1-n1cc(-c2cccc(C3=NCCN3)c2)nn1`, the growth inhibition was 5.5% (inactive).
With `Cc1cc(C)cc(COc2ccc3c(C)c(CCC(=O)O)c(=O)oc3c2C)c1` the growth inhibition was 1.5% (inactive).
With `Clc1ccc(Cl)c(CO[C@H]2CCCC[C@@H]2n2ccnc2)c1` the growth inhibition was 5.5% (inactive).
For `O=C(c1ccc(NCCO)cc1)C1C[C@H]1c1ccc(Cl)cc1` (stereo partly specified), the growth inhibition was 8.5% (inactive).
For `O=C(C1CCN(c2nnc(-n3cccc3)s2)CC1)N1CCC(Cc2ccccc2)CC1`, the growth inhibition was 0.5% (inactive).
In the case of `CC(=O)NC[C@@H]1CN(c2ccc(N3CCOCC3)c(F)c2)C(=O)O1`, the growth inhibition is reported as 12.5% (inactive).
In the case of `Cc1cc(C)n(-c2ccc(NC(=O)C3CCN(Cc4cnc(C)s4)CC3)cc2)n1`, the growth inhibition is reported as 1.25% (inactive).
For `Brc1c(-c2ccc3c(c2)OCO3)nc2ncccn12`, the growth inhibition was 27.8% (inactive).
`O=C(C1CCN(c2cc(-n3cccc3)ncn2)CC1)N1CCc2ccccc2C1` was tested, and the growth inhibition was 10.2% (inactive).
For `Clc1cccc(C(c2ccc(CN3CCNCC3)cc2)n2ccnc2)c1` (stereo unspecified), the growth inhibition was 7% (inactive).
For `N=C(N)Nc1ccc(-c2ccc(-c3ccc(NC(=N)N)cc3Cl)o2)c(Cl)c1`, the growth inhibition was 0% (inactive).
In the case of `COc1cccc(OC)c1C(=O)Nc1ccc(Cl)c(-c2nc3ccccc3s2)c1`, the growth inhibition is reported as 0.75% (inactive).
With `COc1ccc(Oc2ccc([C@@H](C)N(C)c3ncc4c(N)nc(N)nc4n3)cc2)cc1` the growth inhibition was 4.25% (inactive).
With `Nc1nccc2ccc(-c3ccc4nccn4c3)cc12` the growth inhibition was 13.5% (inactive).
`CCc1cc(=O)n(C)c(SC(C)C(=O)Nc2ccc(F)cc2)n1` (stereo unspecified) was tested, and the growth inhibition was 13.5% (inactive).
With `c1ccc(-c2cc(N3CCCCC3)c3ccccc3n2)nc1` the growth inhibition was 14.8% (inactive).
`Cc1cc(Cl)c(S(=O)(=O)N2CCCC2)cc1OCC(=O)NC1CCCCC1` was tested, and the growth inhibition was 0% (inactive).
With `Cc1cc(O)nc(-n2nc(C)cc2C)n1` the growth inhibition was 11.8% (inactive).
With `CCC(Sc1nc2ccccc2o1)C(=O)Nc1nnc(C)s1` (stereo unspecified) the growth inhibition was 3.25% (inactive).
In the case of `COC(=O)Nc1nc2cc(C(=O)c3ccccc3)ccc2[nH]1`, the growth inhibition is reported as 16% (inactive).
